{
  "source": "PubChem BioAssay AID1159606",
  "about": "(Sanford-Burnham Center for Chemical Genomics, 2016)",
  "note": "Hit rate of the full screen: of about 360,000 compounds, about 7,300 (2%) were called active. This is one part of a sample in which actives are shown more often than they occur. Values without a mark were called inactive. Rule as the data show it: active = inhibition above about 50%; inactive = the rest.",
  "data": [
    {"experiment": "blockers of TWEAK-induced Fn14 reporter activity – luciferase reporter cells, uHTS, primary screen (AID 1159606)", "details": "TWEAK-stimulated Fn14 reporter cells, luciferase luminescence, 8 h; at 10 µM; hits give high values", "values": [
      {"compound": "O=C(NCCc1ccccn1)c1cc(C(=O)C2CCCCC2)c[nH]1", "inhibition": "4.9%"},
      {"compound": "CCOc1ccc(CCN2C(=O)C(=O)N([C@@H](CC(C)C)CN3CCC[C@H]3CN3C(=O)C(=O)NC[C@@H]3Cc3ccccc3)C[C@@H]2CC(C)C)cc1", "inhibition": "18.1%"},
      {"compound": "CC(C)OC(=O)c1ccc(NCc2cc(O)ccc2O)cc1Cl", "inhibition": "102% (active)"},
      {"compound": "Clc1cccc(N=C2NN=C(c3ccc4c(c3)OCCO4)CS2)c1", "inhibition": "84.4% (active)"},
      {"compound": "CC(C)C[C@@H]1Cc2[nH][nH]c(=O)c2[C@H](CCc2ccccc2)O1", "inhibition": "17%"},
      {"compound": "Cn1c(-c2ccc(F)cc2)cc2onc(-c3ccccc3Cl)c2c1=O", "inhibition": "6.49%"},
      {"compound": "COCCNc1nc(NCc2ccc(NC(C)=O)cc2)c2sccc2n1", "inhibition": "-3.75%"},
      {"compound": "O=C(NCC(c1cccs1)N1CCOCC1)c1cc(Cl)ccc1[N+](=O)[O-]", "note": "(stereo not given)", "inhibition": "7.3%"},
      {"compound": "CC1CN(C(=S)SCC(=O)c2ccccc2)CC(C)O1", "note": "(stereo not given)", "inhibition": "3.23%"},
      {"compound": "O=C1NC[C@H](CCCCN2C[C@H](Cc3ccc(O)cc3)N(CC3CCCCC3)C(=O)C2=O)N(CCc2ccccc2)C1=O", "inhibition": "2.86%"},
      {"compound": "COC(=O)[C@@]1(Cc2ccc(F)cc2)[C@H]2c3cc(C(=O)N4CCCC4)n(Cc4ccc(OC(F)(F)F)cc4)c3C[C@H]2CN1C(=O)c1ccccc1", "inhibition": "18.4%"},
      {"compound": "OC[C@@H]1CN(Cc2ccc(-c3ccccc3)cc2)C[C@H](n2cnc3c(NC4CCCC4)ncnc32)O1", "inhibition": "69.7% (active)"},
      {"compound": "COc1cccc(/C=N/Nc2cc(C)nc(-c3ccccc3O)n2)c1O", "inhibition": "59% (active)"},
      {"compound": "Cc1cccc(NC(=O)/C=C/c2ccc3c(c2)OCO3)n1", "inhibition": "23.5%"},
      {"compound": "OCC1(Cc2ccccc2C(F)(F)F)CCN(Cc2ccncc2)CC1", "inhibition": "14.4%"},
      {"compound": "CCN(CC)CCNC(=O)c1ccc(NS(=O)(=O)c2ccc3c(c2)OCCO3)cc1", "inhibition": "2.79%"},
      {"compound": "CC(OC(=O)Cc1ccc(F)cc1)C(=O)N1CCc2ccccc21", "note": "(stereo not given)", "inhibition": "-3.73%"},
      {"compound": "COc1cc(SC)ccc1C(=O)Nc1nc(C)cs1", "inhibition": "102% (active)"},
      {"compound": "C=CCc1ccccc1OCC(O)CN1CCN(CCO)CC1", "note": "(stereo not given)", "inhibition": "-11.8%"},
      {"compound": "O=C(OCC(=O)N1CCCC1)c1ccco1", "inhibition": "70.7% (active)"},
      {"compound": "COc1ccc(S(=O)(=O)N2CCCCC2)cc1NC(=O)c1cc([N+](=O)[O-])ccc1N1CCOCC1", "inhibition": "0.95%"},
      {"compound": "CCCc1ccc(S(=O)(=O)N2CCN(C(=O)c3cc(C)on3)CC2)cc1", "inhibition": "23.6%"},
      {"compound": "CCCc1[nH]nc2c1C(c1ccc(Br)s1)C(C#N)=C(N)O2", "note": "(stereo not given)", "inhibition": "30.2%"},
      {"compound": "CCc1ccc(NC(=O)C(=O)NNC(=O)c2cccs2)cc1", "inhibition": "-12.2%"},
      {"compound": "O=C(Cc1cccc2ccccc12)NCCC1=CCCCC1", "inhibition": "99.4% (active)"},
      {"compound": "COCCc1nn2c(=O)cc(COC(=O)c3cc(OC)c(OC)c(OC)c3)nc2s1", "inhibition": "2.03%"},
      {"compound": "COCCNC(=O)c1cc2c(Br)ccc(Br)c2nc1N", "inhibition": "2.81%"},
      {"compound": "CN(C)C1CN(Cc2cn(Cc3ccccc3)nn2)S(=O)(=O)C1", "note": "(stereo not given)", "inhibition": "7.88%"},
      {"compound": "Cc1ccc(-n2nc3cc(C)c(NC(=O)c4cccnc4)cc3n2)cc1", "inhibition": "8.31%"},
      {"compound": "Cc1cccc(C)c1NC(=O)CCS(=O)(=O)c1cccc2nsnc12", "inhibition": "-23.2%"},
      {"compound": "CCCCn1nnnc1C(c1ccccc1)N1CCN(c2ccccc2OC)CC1", "note": "(stereo not given)", "inhibition": "-11.6%"},
      {"compound": "Cc1ccc([C@@H]2CC(=O)[C@@H]3CN(S(=O)(=O)c4ccc(C)cc4)[C@H](c4ccccc4F)C[C@@H]3N2S(=O)(=O)c2ccc(Cl)cc2)cc1", "inhibition": "-13.3%"},
      {"compound": "COc1cc(NC(=O)COC(=O)CSc2ccc3ccccc3c2)c(C)cc1[N+](=O)[O-]", "inhibition": "2.69%"},
      {"compound": "COc1ccc(-n2ncc3c(N4CCCc5ccccc54)ncnc32)cc1", "inhibition": "58.1% (active)"},
      {"compound": "CCN1CCN(c2sc(S(C)(=O)=O)nc2S(=O)(=O)c2ccc(Cl)cc2)CC1", "inhibition": "31.6%"},
      {"compound": "Cc1ccc(C(=O)N/C(=C\\c2cccs2)C(=O)NCCc2ccccn2)cc1C", "inhibition": "5.63%"},
      {"compound": "COC(=O)c1ccc(NS(=O)(=O)c2cc3c4c(c2)C(C)C(=O)N4CCC3)cc1", "note": "(stereo not given)", "inhibition": "9.82%"},
      {"compound": "O=C(/C(=C/c1cccc(Cl)c1)c1nc2ccccc2[nH]1)c1ccccc1", "inhibition": "72.2% (active)"},
      {"compound": "O=S(=O)(NCCCCCCNS(=O)(=O)c1c(F)cccc1F)c1ccc2c(c1)OCCO2", "inhibition": "16.7%"},
      {"compound": "COc1ccc(N2CC(C(=O)N[C@@H](C)C(=O)N3CCCCC3)CC2=O)cc1", "note": "(stereo not given in full)", "inhibition": "-3.79%"},
      {"compound": "C#CCNC(=O)C1=C[C@@H](c2ccccc2)[C@H](CCCO)[C@@H](OCC)O1", "inhibition": "4.59%"},
      {"compound": "COC(=O)c1cc(=O)n(-c2c(Cl)cc(C(F)(F)F)cc2Cl)[nH]1", "inhibition": "7.88%"},
      {"compound": "COc1ccc(OC)c(NC(=O)C2CCCN2S(=O)(=O)c2ccc3c(c2)CC(C)N3C(C)=O)c1", "note": "(stereo not given)", "inhibition": "-20.4%"},
      {"compound": "Cc1ccc(-c2nc3ccc(Cl)cn3c2Cc2ccccc2)cc1", "inhibition": "-22%"},
      {"compound": "Cc1ccc(C(=O)CN2C(=O)NC3(CCc4ccccc43)C2=O)c(C)c1", "note": "(stereo not given)", "inhibition": "-25.2%"},
      {"compound": "Cc1ccc(S(=O)(=O)C(C#N)c2nc3ccccc3nc2N2CCCC2)cc1C", "note": "(stereo not given)", "inhibition": "12.6%"},
      {"compound": "COc1ccccc1-n1nnnc1S(=O)(=O)Cc1ccc(Cl)cc1", "inhibition": "102% (active)"},
      {"compound": "Cc1cccc2sc(N(CCCN(C)C)C(=O)CCS(=O)(=O)c3ccccc3)nc12", "inhibition": "61.9% (active)"},
      {"compound": "COc1ccc(Cl)cc1S(=O)(=O)N1CCC(O)(c2ccc(Cl)cc2)CC1", "inhibition": "-6.82%"},
      {"compound": "CC(=O)N(Cc1cc(=O)[nH]c2ccccc12)c1ccc(C)cc1C", "inhibition": "4.2%"},
      {"compound": "O=C(Nc1ccccc1)N1CCN(C2c3ccccc3-c3ccccc32)CC1", "inhibition": "-2.27%"},
      {"compound": "COCCOC(=O)c1c(C)oc2cc(Br)c(OCC(N)=O)cc12", "inhibition": "-6.98%"},
      {"compound": "CCCC1C(=O)N2C(N(C)C)=Nc3ccc(C)cc3N2C1=O", "note": "(stereo not given)", "inhibition": "-18.1%"},
      {"compound": "S=C(NN=Cc1ccccn1)Nc1ccccn1", "inhibition": "105% (active)"},
      {"compound": "CC1(C)OC(=O)C2=C(C[C@@H](C3CCCC3)O[C@@H]2c2ccc(Cl)cc2)O1", "inhibition": "1.8%"},
      {"compound": "COc1ccc(CC(=O)NC2CCSc3ccccc32)cc1OC", "note": "(stereo not given)", "inhibition": "2.41%"},
      {"compound": "CC(NC(=O)CN1CCN(Cc2ccc(Cl)cc2)C1=O)c1ccc2c(c1)OCCO2", "note": "(stereo not given)", "inhibition": "13.5%"},
      {"compound": "CC1(C)Cc2ccccc2/C(=C/C(=O)c2ccccc2)N1", "inhibition": "-22.4%"},
      {"compound": "CCOc1ccc(C(=O)NC(=S)Nc2ccc(NC(=O)C(C)C)cc2)cc1[N+](=O)[O-]", "inhibition": "3.3%"},
      {"compound": "CC1(C)CC(=O)C=C(c2ccc(COC(=O)c3cc(F)cc(F)c3)cc2)C1=O", "inhibition": "-6.91%"},
      {"compound": "CC(C)(C)NC(=O)Cn1cnc([N+](=O)[O-])n1", "inhibition": "18.3%"},
      {"compound": "O=C(CSc1cccc2cccnc12)N/N=C/c1cccnc1", "inhibition": "73.4% (active)"},
      {"compound": "CN(C)c1cccc(NC(=O)c2ccc(-c3ccc(F)c(F)c3)c3ccoc23)c1", "inhibition": "-36.6%"},
      {"compound": "COc1ccc(CN2C(=O)C(CC(=O)NC3CCCCC3)CC(C(=O)N3CCOCC3)=C2C)cc1", "note": "(stereo not given)", "inhibition": "-7.48%"},
      {"compound": "N#CCCN(C(=S)Nc1ccc(Cl)c(Cl)c1)C1CCCCC1", "inhibition": "7.89%"},
      {"compound": "Cc1ccc(OCC(=O)c2cc(C)n(Cc3ccco3)c2C)c([N+](=O)[O-])n1", "inhibition": "42.9%"},
      {"compound": "CCOC(=O)N1CCN(C(=O)C[C@@H]2C[C@@]3(C(=O)OC)CCCCC=C3N(CCC3=CCCCC3)C2=O)CC1", "inhibition": "-5.06%"},
      {"compound": "COc1ccc(C2/C(=C(/O)c3ccccc3)C(=O)C(=O)N2c2ncccn2)cc1OC", "note": "(stereo not given)", "inhibition": "5.36%"},
      {"compound": "COCCn1c(N)c(NCc2ccccc2)c(=O)[nH]c1=O", "inhibition": "-0.79%"},
      {"compound": "O=C(NCc1ccccc1)C(=O)NCC1OCCN1S(=O)(=O)c1ccc(Br)cc1", "note": "(stereo not given)", "inhibition": "-2.34%"},
      {"compound": "CC(C)NC(=O)Nc1cccc2c1O[C@@H](CN(C)S(=O)(=O)c1ccc(F)cc1)[C@@H](C)CN([C@H](C)CO)C2=O", "inhibition": "3.62%"},
      {"compound": "COc1ccc(Oc2cn[nH]c2-c2ccc(OC)cc2O)cc1", "inhibition": "-3.87%"},
      {"compound": "CSc1ccccc1C(=O)Nc1cccc(C(C)=O)c1", "inhibition": "0.31%"},
      {"compound": "O=C(C1CCCO1)N1CCN(C(=O)C23CC4CC(CC(C4)C2)C3)CC1", "note": "(stereo not given)", "inhibition": "-24%"},
      {"compound": "O=C(OC1CC2CC1[C@H]1CCCCN1C2=O)N1CCOCC1", "note": "(stereo not given in full)", "inhibition": "24.2%"},
      {"compound": "COC(=O)c1c(-c2ccc(C)cc2)csc1N", "inhibition": "-2.01%"},
      {"compound": "O=C(CN1C(=O)/C(=C\\c2ccccc2F)SC1=S)Nc1nc2ccccc2s1", "inhibition": "29.6%"},
      {"compound": "COCCN(C(=O)CC1CCCCC1)c1c(N)n(CC(C)C)c(=O)[nH]c1=O", "inhibition": "19.1%"},
      {"compound": "Cc1ccc(CS(=O)(=O)c2ncc(Cl)c(C(=O)Nc3nnc(C)s3)n2)cc1", "inhibition": "96.5% (active)"},
      {"compound": "CC(=O)c1ccc(NC(=S)N(Cc2ccccc2)C(C)C2CC2)cc1", "note": "(stereo not given)", "inhibition": "11.1%"},
      {"compound": "Cc1nn(-c2ccccc2)c(C)c1NC(=O)COc1ccc(Cl)cc1Cl", "inhibition": "86.4% (active)"},
      {"compound": "COC(=O)c1ccc2nc(-c3cccc(Br)c3)c(Cc3ccccc3C(F)(F)F)n2c1", "inhibition": "-11.5%"},
      {"compound": "OC[C@@H]1CN(Cc2ccncc2)C[C@H](n2cnc3c(N4CCN(c5ccccc5)CC4)ncnc32)O1", "inhibition": "29.9%"},
      {"compound": "C[C@@H]1CN([C@@H](C)CO)C(=O)CCCn2nncc2CO[C@H]1CN(C)C(=O)Nc1ccc(C(F)(F)F)cc1", "inhibition": "106% (active)"},
      {"compound": "CC(=O)OCC(C)n1c(=O)c2ccccc2n1C(C)=O", "note": "(stereo not given)", "inhibition": "2.6%"}
    ]}
  ]
}
